# Source: PubChem BioAssay
# In the library only some 14% were active in any assay of this set; here they are far more common.
# HCMV inh: qHTS Assay for inhibitors of the human cytomegalovirus (HCMV); HFF cells, HCMV-luciferase reporter, 72 h; hits give low values; activity change, negative = inhibition, % at 57.5 µM; 4.5% of 410,000 active; AID 1259415, 2018; in the data active = activity change below about -60%; inconclusive = no clear call, values can overlap the other calls; inactive = above about -39%
#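 Two compound doses tested in HFFs infected with HCMV-luciferase, MOI 1 PFU/cell, 72 h at 37C. Lysate luminescence read with OneGlo; data normalized against buffer-only and 10uM Salinomycin inhibitor controls.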
# HCV inhibitor: qHTS Assay for Inhibitors of Hepatitis C Virus (HCV); Huh7.5.1 HCVcc-Cre infection, luciferase reporter, 44 h; Potency, µM (doses to about 41.8 µM), usual class: inhibitors; 3.4% of 340,000 active
#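 Infectious HCVcc-Cre (~0.5 moi) was added to cells just after compound, with cells seeded 4 h earlier at 1,000 per well. Luciferase activity after 44 h culture reported infection; substrate was incubated 15 min at room temperature before reading.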
# Pf growth 96h: Primary qHTS for delayed death inhibitors of the malarial parasite plastid, 96 hour incubation. P. falciparum luciferase reporter growth, 96 h. Potency, µM (highest dose often 28.7 µM), most hits filed as inhibitors. 6.9% of 320,000 active
#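 Luminescence readout: decreased luciferase signal marks inhibited growth of reporter-expressing P. falciparum in infected red cells (2% hematocrit, 0.05% parasitemia final), exposed to compound two generations (96 h, 37 C, 5% CO2).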
# MARV entry inh: qHTS for inhibitors of binding or entry into cells for Marburg Virus | Marburg virus pseudotyped entry inhibition, cell reporter | Potency, µM (series often up to 37.8 µM), hits mostly inhibitors | 1.8% of 300,000 active | AID 540276, 2011; calls by dose curve; tested in HEK293 cells
# Lassa entry inh: qHTS for Inhibitors of binding or entry into cells for Lassa Virus; 1.2% of 300,000 active; Lassa virus pseudotype entry inhibition, cell reporter; Potency, µM (highest dose often 37.9 µM), most hits filed as inhibitors; calls by dose curve; tested in HEK293 cells; note: nearly all actives have a fitted effect of over 50% in size
# Pf growth 48h: Primary qHTS for delayed death inhibitors of the malarial parasite plastid, 48 hour incubation | Potency, µM (titrated, usually from 28.7 µM), hits mostly inhibitors | P. falciparum luciferase growth in erythrocytes, 48 h | 5.9% of 310,000 active
#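 Firefly luciferase activity from engineered P. falciparum reports growth; inhibitors lower the luminescent signal. Cultures contained 2% hematocrit erythrocytes at 0.1% final parasitemia.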
# A number is an active result; 0 = inactive; ? = inconclusive; - = no result given; ! = a repeat was not active; [ ] = dose if it differs, or a comment. Unless noted, calls come from the whole dose curve; as a rule, active = well fitted inhibition curve with a large enough effect; inconclusive = small, poorly fitted or top-dose-only effect, or another doubt; inactive = no such curve, though single readings can be large or run the other way.
SMILES,HCMV inh,HCV inhibitor,Pf growth 96h,MARV entry inh,Lassa entry inh,Pf growth 48h
O=C(c1cccn1-c1nnc(N2CCCC2)s1)N1CCN(c2ccc(F)cc2)CC1,0,-,-,-,0,-
COCCn1c(=NC(C)=O)sc2cc([N+](=O)[O-])ccc21,0,0,0,0,0,0
O=c1ccc2ccccc2n1Cc1cccc(F)c1,-62,0,?,-,-,0
COc1ccccc1CCc1nnc(CCC(=O)NCC(C)Oc2cccnc2)o1 (centres undefined),0,0,16.5µM,-,-,0
COc1ccc(-c2c(C)nn3c(C(F)(F)F)cc(-c4ccccc4)nc23)cc1OC,0,-,-,0,0,-
O=C(CCS(=O)(=O)c1ccc(Br)s1)Nc1cc(C(F)(F)F)cc(C(F)(F)F)c1,-89.7,-,-,?,0,-
CCOc1ccc(S(=O)(=O)N2CCN(c3c(C)cccc3C)CC2)c2ccccc12,0,-,-,0,?,-
CN1CCC(Nc2ncc3ncnc(Nc4ccc(F)c(Cl)c4)c3n2)CC1,-,-,3.38µM,-,-,1.69µM
Cc1cc(C)c(NC(=O)C2CCCN(S(=O)(=O)c3c(C)noc3/C=C/N(C)C)C2)c(C)c1 (centres undefined),0,0,13.1µM,-,-,?
CCn1cc(C2=NC(C)(C)CO2)c2ccccc21,0,3.2µM,0,0,0,-
O=C(Nc1ccc2oc(-c3cccnc3)nc2c1)c1ccccc1F,0,-,-,?,0,-
COc1ccc(CNC(=O)c2ccc(-c3ccccc3)cc2)cc1,0,0,0,0,?,0
Cc1cccc(CNC(=O)CN2C(=O)CSc3c2c(C)nn3-c2ccccc2)c1,0,-,-,-,0,-
O=S(=O)(c1ccc(-c2csc(=Nc3ccc(F)cc3)n2CCCCCCO)cc1)N1CCCC1,-101,-,-,?,?,-
O=C(Nc1ccc2c(c1)N(S(=O)(=O)c1cccs1)CCC2)c1c(F)cccc1F,0,?,?,?,?,?
ClCCn1cnc2c(SCc3ccccc3)ncnc21,-64,0,-,0.89µM,?,-
COc1cccc(NC2c3ccccc3C(=O)N2Cc2ccco2)c1 (centres undefined),0,?,?,-,-,-
O=C(CSc1nnc(CNC(=O)c2cccs2)o1)Nc1ccc(Br)cc1,0,0,13.1µM,0,0,0
COC(=O)C1CCCN1C(=O)C12CC3CC(CC(C3)C1)C2 (centres undefined),0,0,?,?,0,0
Cc1ccc(NC(=O)c2cc(C)nc3ccccc23)cc1,0,0,?,-,-,0
CC1(C)CC(Cc2ccccc2C(F)(F)F)N(C(=O)OC(C)(C)C)C1 (centres undefined),0,-,-,-,-,-
Cc1ccc(C(=O)Nc2cccc(OCc3cc(=O)n4c5c(sc4n3)CCCC5)c2)cc1,0,-,-,0,0,-
CCOc1ccc(-c2cnc(N)n2C)cc1,0,0,0,-,-,0
C[C@H]1[C@H](c2ccccc2)Oc2cccc(N3CCCC3)c2S(=O)(=O)N1Cc1cccc(F)c1,0,-,-,-,-,-
Cc1nc2[nH]c(=S)[nH]c2c(=O)[nH]1,-64.0,0,-,0,0,-
SMILES,HCMV inh,HCV inhibitor,Pf growth 96h,MARV entry inh,Lassa entry inh,Pf growth 48h
COc1ccc2c(c1)OC[C@H]1[C@H]2N2C(=O)CN(Cc3ccccc3)C(=O)[C@@]2(C)[C@H]1c1ccccc1,0,?,-,-,-,-
CCS(=O)(=O)N1CCC(C(=O)NCc2ccc(OC)cc2)CC1,0,0,5.86µM,0,0,0
CC1CCCCN1C(=O)COC(=O)CNC(=O)c1ccc(Cl)cc1Cl (centres undefined),0,0,0,?,0,0
COc1ccc2c(c1)CCc1c(C(=O)Nc3cc(C)n(Cc4ccc(Cl)cc4)n3)noc1-2,-64,0,?,0,-,0
O=C(NCC1CCCCC1)c1cccc(S(=O)(=O)N2CCCC2)c1,0,0,?,0,0,10µM
CN(C)c1cc[n+](CC(=O)Nc2ccc(Cl)c([N+](=O)[O-])c2)cc1,-96,0,0,?,0,1.2µM
O=C(COCc1cc(-c2cccs2)on1)N1CCN(c2ccc(F)cc2)CC1,0,-,-,-,?,-
COc1ccc(C(C)n2c(C)c3c(C)nnc(C)c3c2C)cc1 (centres undefined),-81!,?,?,?,0,?
Cc1ccc(F)cc1CNC(=O)c1cc(COc2ccc3ncccc3c2)on1,-96,2.8µM,?,?,?,0
CCc1nnc(NC(=O)c2ccc(Br)o2)s1,0,0,5.86µM,0,0,0
CC1CCN(c2nnc(-n3cccc3CNc3cccc(F)c3)s2)CC1,0,-,-,-,0,-
FC(F)(F)c1ccc(Nc2nnnc3ccccc23)cc1,0,0,1.5µM,0,0,1.3µM
CCc1cc(C(=O)Nc2cnn(Cc3ccc(F)cc3)c2)no1,0,-,-,0,0,-
Cc1cn([C@H](C(=O)NCCCCCCCCCCC(=O)N2CCN(C(=O)OC(C)(C)C)CC2)[C@@H](C)O)nn1,0,?,9.3µM,-,-,10µM
Cc1nnc(SCC(=O)Nc2nsc(-c3ccccc3)n2)s1,0,?,7.4µM,0,?,0
CC(=O)Nc1ccc(-c2csc(N/N=C\c3ccncc3)n2)cc1,0,?,?,?,0,?
CC(C)Oc1cccnc1N(C)C1CCN(Cc2ccccc2)CC1,0,0,-,1.78µM,0,-
CCCc1c(C(=O)N/N=C(\C)c2ccccn2)nnn1-c1nonc1N,-98,-,-,-,-,-
CCS(=O)(=O)N1CC2(CN(C(=O)Nc3c(C)noc3C)[C@@H](CO)c3[nH]c4cc(OC)ccc4c32)C1,0,-,-,-,-,-
CN1CCn2cnc(C(=O)NCCCCCNC(=O)OC(C)(C)C)c2C1=O,0,-,-,-,-,-
O=S(=O)(c1ccc(Cl)cc1)c1snnc1-c1ccccc1,-103.9,12.6µM,?,15.8µM,?,-
Cc1ccc(Cn2ccn(Cc3ccccc3F)c(=O)c2=O)cc1,0,-,-,-,0,-
O=C(NC1CCCCC1)C(c1ccc(O)cc1)N(CC1CCCO1)C(=O)C1COc2ccccc2O1 (centres undefined),0,0,7.38µM,0,?,-
